High-throughput results: PubChem, National Center for Advancing Translational Sciences (NCATS)
An excerpt weighted towards active compounds, which were near 7.2% of everything screened.
HEK293 tox – Cytotoxic Profiling in HEK 293 Cell Line of Diverse Libraries Using Quantitative High-Throughput Screening; actives 6.6% (n = 94,000); Potency, µM (series often up to 115 µM), actives largely listed as inhibitors; AID 1345083, 2018; HEK 293 viability, ATP luminescence (CellTiter-Glo), 48-72 h; further: nearly all actives have a fitted effect of over 60% in size
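HEK 293 cells at 250 cells/well were exposed to compounds by pintool transfer for 48 or 72 hr at 37 degree Celsius, 5% CO2. Viability was read as ATP-coupled luminescence with CellTiter-Glo after 10 min at room temperature.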
HEK293 viab – GF-AFC viability counterscreen for inhibitors of alpha-synuclein gene (SNCA) expression. actives 0.12% (n = 150,000). AID 1671193, 2021. Potency, µM (highest dose often 57.1 µM), actives largely listed as cytotoxic. HEK-293-SNCA-luc viability, GF-AFC fluorescence, 24 h; further: nearly all actives have a fitted effect of over 30% in size
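HEK-293-SNCA-luc cells (1500/well) plated 24 h, then exposed 24 h to a dilution series; GF-AFC added 30 min at 37C, fluorescence 405/540 nm; normalised to medium-only and DMSO wells, Hill fit.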
FLuc inh-1 – Firefly luciferase inhibition profiling of diverse chemical library using quantitative high-throughput screening. Luciferin 4-monooxygenase (Photinus pyralis), P08659. purified P. pyralis luciferase, luminescence, biochemical. Potency, µM (series often up to 115 µM), actives largely listed as inhibitors. actives 2.5% (n = 76,000); further: nearly all actives have a fitted effect of over 65% in size
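Cell-free enzyme assay, 10nM P. pyralis luciferase, luciferin and ATP each at 10uM. Inhibition profiled over a 6-point titration, read as luminescence.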
SNCA expr inhib – Primary qHTS assay for inhibitors of alpha-synuclein gene (SNCA) expression. HEK-293 SNCA-luciferase knock-in, luminescence, 24 h. Potency, µM (doses to about 57.2 µM), usual class: inhibitors. actives 0.17% (n = 140,000). AID 1671194, 2021; further: nearly all actives have a fitted effect of over 45% in size
NPR1 antag – Natriuretic polypeptide receptor (hNpr1) antagonism - Primary qHTS. Atrial natriuretic peptide receptor 1 (Homo sapiens), P16066. HEK293 hNpr1 GloSensor cGMP, ANP-stimulated luminescence. Potency, µM (highest dose often 46.3 µM), actives largely listed as inhibitors. actives 1.6% (n = 76,000); calls by dose curve; further: nearly all actives have a fitted effect of over 60% in size
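HEK293 cells stably expressing human Npr1 and cGMP GloSensor pGS-40F, loaded 2 h with 2% GloSensor reagent, given compound 30 min at room temperature. Luminescence read before and 20 min after 0.1 nM hNppA.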
NIH3T3 tox – Cytotoxic Profiling in NIH 3T3 Cell Line of Diverse Libraries Using Quantitative High-Throughput Screening. Potency, µM (series often up to 96.7 µM), actives largely listed as inhibitors. actives 4.3% (n = 94,000). NIH 3T3 viability, CellTiter-Glo ATP luminescence, 48-72 h; further: nearly all actives have a fitted effect of over 55% in size
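First NIH 3T3 cells are plated at 400 cells/well; next compound is pinned in; then plates incubate 48 or 72 hr at 37 °C; finally CellTiter-Glo is added and luminescence read after 10 min.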
FLuc SDR no ATP – Firefly luciferase (FLuc-C-HiBiT) SDR gain of signal screen - without ATP; Purified FLuc-C-HiBiT, Nano-Glo HiBiT luminescence, no ATP; shares compounds with FLuc inh-1; Potency, µM (top dose mostly 32.7 µM), most hits filed as activators; actives 7.8% (n = 1,300); further: nearly all actives have a fitted effect of over 55% in size
FLuc SDR ATP – Firefly luciferase (FLuc-C-HiBiT) SDR gain of signal screen - plus ATP; actives 8.7% (n = 1,300); purified FLuc-C-HiBiT + ATP, HiBiT complementation luminescence; AID 1963319, 2024; shares compounds with FLuc inh-1; Potency, µM (doses to about 32.7 µM), hits mostly activators;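 further: signal reports ligand binding via conformational change of the enzyme rather than luciferase catalysis; nearly all actives have a fitted effect of over 55% in size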
FLuc inh-2 – Firefly luciferase (FLuc-C-HiBiT) enzymatic inhibition screen - Functional assay; shares compounds with FLuc inh-1; purified FLuc-C-HiBiT enzyme, luciferin luminescence; Potency, µM (top dose mostly 32.7 µM), hits mostly inhibitors; actives 42% (n = 1,300); further: nearly all actives have a fitted effect of over 70% in size
Of the large screens only hits and unclear results are named; the others gave an inactive call (follow-up assays come after a bar, where shown). Unless noted, the call rests on the fitted dose curve; in most records, active means well fitted curve in the direction sought with a large enough effect; inconclusive means small, poorly fitted or top-dose-only effect, or another doubt; inactive means no such curve, though single readings can be large; an effect the other way counts as inactive or inconclusive.

Cc1ccc(-n2nc(C)c([C@H]3C=C[C@@H](OC(=O)Nc4cccc(C(F)(F)F)c4)C3)c2C)cc1Cl	HEK293 tox 31.6µM, FLuc inh-1 11.2µM, NPR1 antag inconclusive, NIH3T3 tox inconclusive | FLuc SDR no ATP inactive | FLuc SDR ATP inactive | FLuc inh-2 inactive
COCCCNC(=O)Cc1cccn1-c1ccc(F)cc1	none
Cc1ccc(NC(=O)c2ccc3c(c2)N(C)C2CCCN2C3=O)cc1C (configuration not stated)	FLuc inh-1 12.6µM | FLuc SDR no ATP inactive | FLuc SDR ATP inconclusive | FLuc inh-2 inconclusive
Cc1ccc(C(=O)NC(C(=O)NC2CC2)C2CCN(C(=O)c3ccc4c(c3)OCO4)CC2)cc1 (configuration not stated)	none
Cc1nn(-c2ccc(C(C)(C)C)cc2)c(C)c1[C@@H]1C=C[C@@H](NC(=O)CCCC(=O)O)C1	FLuc inh-1 22.4µM, NIH3T3 tox inconclusive | FLuc SDR no ATP inactive | FLuc SDR ATP inconclusive | FLuc inh-2 inconclusive
Cc1nn(-c2ccc(C(C)C)cc2)c(C)c1[C@@H]1C=C[C@@H](NC(=O)COCC(=O)O)C1	FLuc inh-1 35.5µM, NIH3T3 tox inconclusive | FLuc SDR no ATP inactive | FLuc SDR ATP inactive | FLuc inh-2 inconclusive
N#Cc1cccnc1-c1ccc(C(=O)N2CCC(NC(=O)Cc3ccc(F)cc3)CC2)cc1	none (no result: FLuc inh-1, NPR1 antag)
CCCCNc1ncc(C(=O)O)c(CC)n1	SNCA expr inhib inconclusive
O=C(CC1=C2CCCCC2NC1=O)NCC1CC1 (configuration not stated)	none
CN1c2cc(C(=O)Nc3cc(F)ccc3F)ccc2C(=O)N2CCCCCC21 (configuration not stated)	HEK293 tox inconclusive, FLuc inh-1 11.2µM, NIH3T3 tox inconclusive | FLuc SDR no ATP inactive | FLuc SDR ATP inconclusive | FLuc inh-2 inconclusive
Cc1ccc(-n2nc(C)c([C@@H]3C=C[C@@H](NC(=O)COCC(=O)O)C3)c2C)cc1Cl	FLuc inh-1 35.5µM | FLuc SDR no ATP inactive | FLuc SDR ATP inactive | FLuc inh-2 inactive
FC(F)(F)c1ccc(CNc2cc(Cl)nc3ccnn23)cc1	HEK293 tox inconclusive, NIH3T3 tox inconclusive
COc1ccccc1-c1ccc(C(=O)N2CCC(NC(=O)C3CCCC3)CC2)cc1	HEK293 tox inconclusive, NIH3T3 tox inconclusive (no result: FLuc inh-1, NPR1 antag)
CSCc1nc(-c2ccncc2)nn1Cc1ccc2c(c1)OCO2	HEK293 tox inconclusive, FLuc inh-1 4.47µM, NPR1 antag 11.2µM, NIH3T3 tox inconclusive | FLuc SDR no ATP inactive | FLuc SDR ATP inactive | FLuc inh-2 inactive
